Assay results: PubChem BioAssay (EPA / NIEHS)
Activity calls are given as the source filed them. How the source made its calls: active means hit-call score of the fitted dose curve at least 0.9, where 1 is the maximum; inactive means score below 0.9.

Columns and labels:
Conditions in all cases: mRNA level, 48 h; actives raise or lower the signal
[1] = read-out: Potassium channel subfamily K member 1 (KCNK1), KCNK1 (gene 3775); assay: LTEA_HepaRG_KCNK1: Life Technologies and Expression Analysis (LTEA) Assay for Potassium channel subfamily K member 1 (KCNK1) using HepaRG (AID 2283511)
Procedure, shortened: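 Gain or loss of KCNK1 mRNA is the read-out, quantified by qRT-PCR against three housekeeping genes after 48 h chemical treatment of human HepaRG liver cells. Concentrations ran from 100 uM downward in half-log steps, vehicle 0.5% DMSO.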

[2] = read-out: Keratin 19 (KRT19), KRT19 (gene 3880); assay: LTEA_HepaRG_KRT19: Life Technologies and Expression Analysis (LTEA) Assay for Keratin 19 (KRT19) using HepaRG (AID 2283512)
Procedure, shortened: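 Differentiated HepaRG cells in serum-free induction medium, exposed 48 h in duplicate to 8 half-log concentrations up to 100 uM in 0.5% DMSO. KRT19 mRNA by qRT-PCR, normalized to ACTB, GAPDH, POLR2A; bidirectional fit vs DMSO.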

[3] = read-out: JUN Transcription Factor, JUN (gene 3725); assay: LTEA_HepaRG_JUN: Life Technologies and Expression Analysis (LTEA) Assay for JUN Transcription Factor using HepaRG (AID 2283513)
Procedure, shortened: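 Differentiated HepaRG cells were exposed to chemicals for 48 h in serum-free induction medium, 8 concentrations from 100 uM in half-log steps, 0.5% DMSO vehicle, in duplicate. JUN mRNA was quantified by TaqMan qRT-PCR, normalized to ACTB, GAPDH, POLR2A.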

[4] = read-out: Lipase C (LIPC), LIPC (gene 3990); assay: LTEA_HepaRG_LIPC: Life Technologies and Expression Analysis (LTEA) Assay for Lipase C (LIPC) using HepaRG (AID 2283514)
Procedure, shortened: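 Read-out is LIPC transcript level by TaqMan qRT-PCR, normalized to three housekeeping genes, after 48 h chemical treatment of human HepaRG liver cells. Curves span eight concentrations topping at 100 uM; activity in either direction scored relative to 0.5% DMSO.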

[5] = read-out: Lipoprotein lipase (LPL), LPL (gene 4023); assay: LTEA_HepaRG_LPL: Life Technologies and Expression Analysis (LTEA) Assay for Lipoprotein lipase (LPL) using HepaRG (AID 2283515)
Procedure, shortened: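 Read-out is LPL transcript level by qRT-PCR, normalized to three housekeeping genes and fitted bidirectionally against the DMSO control. Human HepaRG cells received chemicals for 48 h at up to 100 uM.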

[6] = read-out: MicroRNA 122 (MIR122), gene 406906; assay: LTEA_HepaRG_MIR122: Life Technologies and Expression Analysis (LTEA) Assay for MicroRNA 122 (MIR122) using HepaRG (AID 2283516); further: the transcript read is the microRNA miR-122
Procedure, shortened: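 Differentiated human HepaRG cells were exposed 48 h in serum-free induction medium to eight half-log concentrations (top 100 uM, 0.5% DMSO). Transcript level was measured by TaqMan qRT-PCR, normalized to ACTB, GAPDH and POLR2A, and fitted bidirectionally versus DMSO.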

[7] = read-out: matrix metalloproteinase-10 (MMP10), MMP10 (gene 4319); assay: LTEA_HepaRG_MMP10: Life Technologies and Expression Analysis (LTEA) Assay for matrix metalloproteinase-10 (MMP10) using HepaRG (AID 2283517)
Procedure, shortened: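 Gain or loss of MMP10 mRNA is fitted relative to the 0.5% DMSO vehicle. The human hepatic line HepaRG receives a 48-hour serum-free exposure, in duplicate, with a maximum concentration of 100 uM.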

MYC, MYC (gene 4609) = assay: LTEA_HepaRG_MYC: Life Technologies and Expression Analysis (LTEA) Assay for MYC using HepaRG (AID 2283518)
Procedure, shortened: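 Differentiated HepaRG cells exposed 48 h in serum-free induction medium to 8 concentrations (top 100 uM, half-log steps; 0.5% DMSO), duplicate. MYC mRNA measured by Fluidigm qRT-PCR, normalized to ACTB, GAPDH, POLR2A; bidirectional fit versus DMSO.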

[8] = read-out: matrix metalloproteinase-3 (MMP3), MMP3 (gene 4314); assay: LTEA_HepaRG_MMP3: Life Technologies and Expression Analysis (LTEA) Assay for matrix metalloproteinase-3 (MMP3) using HepaRG (AID 2283519)
Procedure, shortened: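 HepaRG, human; 48 h dosing, 8 conc. (max 100 uM, half-log), duplicate, 0.5% DMSO. Readout: MMP3 transcript by Fluidigm TaqMan qRT-PCR, ACTB/GAPDH/POLR2A-normalised. Gain or loss fitted vs DMSO.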

[9] = read-out: Paternally Expressed 10 (PEG10), PEG10 (gene 23089); assay: LTEA_HepaRG_PEG10: Life Technologies and Expression Analysis (LTEA) Assay for Paternally Expressed 10 (PEG10) using HepaRG (AID 2283520)
Procedure, shortened: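 Differentiated HepaRG cells, plated 48 h then switched to serum-free induction medium, were exposed in duplicate for 48 h to eight half-log concentrations topping at 100 uM in 0.5% DMSO. PEG10 mRNA was quantified by TaqMan qRT-PCR, normalised to ACTB, GAPDH and POLR2A.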

Measured: AC50

CCCC(=NOCC)C1=C(O)CC(CC(C)SCC)CC1=O (configuration not stated)
not listed: [9]
inactive: all other assays above

CSC(=O)c1c(C(F)F)nc(C(F)(F)F)c(C(=O)SC)c1CC(C)C
active: [4] 91.9 µM | [6] 49.8 µM
not listed: [9]
inactive: all other assays above

C=CCOC(=O)C(C)(C)OC(=O)c1cc(-n2c(=O)cc(C(F)(F)F)n(C)c2=O)ccc1Cl
not listed: [3] | [9]
inactive: all other assays above

CCOP(=O)(OCC)Oc1nc(Cl)c(Cl)cc1Cl
active: [4] 78.7 µM | [5] 61.5 µM | [6] 87.7 µM | MYC, MYC (gene 4609) 49.8 µM | [8] 62.7 µM
inactive: [1] | [2] | [7]

O=C(O)c1c(Cl)ccc2cc(Cl)cnc12
not listed: [3]
inactive: all other assays above

CC1(C)CON(Cc2ccccc2Cl)C1=O
active: [9] 22.5 µM
not listed: [3]
inactive: all other assays above

CC(C)NC(=O)N1CC(=O)N(c2cc(Cl)cc(Cl)c2)C1=O
inactive: [1] | [6] | [7] | [8]
active: [2] 20.3 µM | [4] 10.2 µM | [5] 14.6 µM | MYC, MYC (gene 4609) 13.2 µM

CC(C)Oc1cccc(NC(=O)c2ccccc2C(F)(F)F)c1
active: [2] 34.1 µM
not listed: [3] | [9]
inactive: all other assays above

O=C(Nc1ccccc1-c1ccc(Cl)cc1)c1cccnc1Cl
not listed: [3] | [9]
inactive: all other assays above

CC(C)N1C(=O)N(c2ccccc2)CSC1=NC(C)(C)C
inactive: [1] | [7]
active: [2] 50 µM | [4] 72.2 µM | [5] 78.7 µM | [6] 81.4 µM | MYC, MYC (gene 4609) 72.2 µM | [8] 26.4 µM | [9] 12.7 µM

CCN(CC)C(=O)C(C)Oc1cccc2ccccc12 (configuration not stated)
inactive: [1] | [5] | [7] | MYC, MYC (gene 4609)
active: [2] 50 µM | [4] 69.6 µM | [6] 81.1 µM | [8] 76.2 µM

CS(=O)(=O)c1ccc(C(=O)C2C(=O)CCCC2=O)c([N+](=O)[O-])c1
not listed: [3] | [9]
inactive: all other assays above

CCOP(=S)(OCC)Oc1nc(Cl)n(C(C)C)n1
active: [5] 64.7 µM
not listed: [3]
inactive: all other assays above

COc1cc(OC)nc(NC(=O)NS(=O)(=O)c2ncccc2OCC(F)(F)F)n1
not listed: [3]
inactive: all other assays above

Cn1c(-c2ccccc2)cc(-c2ccccc2)[n+]1C
active: [2] 24 µM | [4] 28 µM | [5] 11.4 µM | [6] 28.7 µM | MYC, MYC (gene 4609) 3.12 µM | [8] 88.9 µM
inactive: [1]

Nc1cnn(-c2ccccc2)c(=O)c1Cl
not listed: [3]
inactive: all other assays above

COc1cc(Cl)c(OC)cc1Cl
not listed: [3]
inactive: all other assays above

COC(=O)N(C(=O)N1CO[C@@]2(C(=O)OC)Cc3cc(Cl)ccc3C2=N1)c1ccc(OC(F)(F)F)cc1
active: [2] 16.9 µM | [4] 40 µM | [5] 2.97 µM | [6] 40 µM | [9] 20.5 µM
inactive: [1] | [7] | MYC, MYC (gene 4609) | [8]

CN/C(=N\[N+](=O)[O-])NCc1cnc(Cl)s1
active: [1] 50 µM | [2] 17.8 µM
not listed: [3]
inactive: all other assays above
